Source: PubChem BioAssay (Tox21)
Records with an inconclusive call do not appear. The source made the active and inactive calls. Unless noted, the call rests on the fitted dose curve; in most records, active means well fitted curve in the direction sought with a large enough effect in the repeat runs; inconclusive means weak or mixed curves; inactive means no such curve, though single readings can be large; an effect the other way counts as inactive or inconclusive.

Columns and labels:
[1] = qHTS assay to identify small molecule agonists of the peroxisome proliferator-activated receptor delta (PPARd) signaling pathway - cell viability counter screen (AID 743211); details: PPARd-bla HEK293H viability, CellTiter-Glo luminescence, 17 h; series mostly up to 62.6 µM; further: nearly all actives have a fitted effect of over 55% in size
Summary of the method: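 qHTS cell viability: PPARd-bla HEK293H; 17 h cpd, 37C; CellTiter-Glo, luminescence at 30 min RT.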

[2] = qHTS assay to identify small molecule antagonists of the peroxisome proliferator-activated receptor delta (PPARd) signaling pathway - cell viability counter screen (AID 743213); details: PPARd-bla HEK293H viability, CellTiter-Glo luminescence, 17 h; series mostly up to 62 µM; further: nearly all actives have a fitted effect of over 50% in size
Summary of the method: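 Luminescence from CellTiter-Glo, added after the bla read and incubated 30 min at room temperature, gives viability of HEK293H PPARd-bla cells exposed to compounds for 17 h at 37 C with 300 nM L165041.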

[3] = qHTS assay to identify small molecule agonists of the farnesoid-X-receptor (FXR) signaling pathway - cell viability counter screen (AID 743218); details: FXR-bla HEK293T viability, CellTiter-Glo luminescence, 16 h; series mostly up to 62.6 µM; further: nearly all actives have a fitted effect of over 45% in size
Summary of the method: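 Cells were seeded, left 5 h at 37 C and 5% CO2, then dosed with compound in DMSO for 16 h. After the beta-lactamase FRET read, CellTiter-Glo was added and luminescence measured 30 min later.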

[4] = qHTS assay to identify small molecule antagonists of the farnesoid-X-receptor (FXR) signaling pathway - cell viability counter screen (AID 743221; active means well fitted cell-killing curve with a large enough effect in the repeat runs, not every such curve was filed as active; further: nearly all actives have a fitted effect of over 50% in size); details: FXR-bla HEK293T viability, CellTiter-Glo luminescence, 16 h; series mostly up to 62.6 µM
Summary of the method: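 After a 5 h settling period, FXR-bla HEK 293T cells receive compound and chenodeoxycholic acid (50 uM final) and incubate 16 h at 37 C; CellTiter-Glo luminescence, read after 30 min at room temperature, reports cell viability.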

[5] = target: Vitamin D3 receptor (Homo sapiens) (UniProt P11473); assay: qHTS assay to identify small molecule agonists of the vitamin D receptor (VDR) signaling pathway (AID 743222; calls by dose curve); details: HEK293T VDR-UAS-bla, beta-lactamase FRET ratio, 16 h; series mostly up to 63.5 µM
Chain of Vitamin D3 receptor (Homo sapiens) (P11473 whole entry, looked up): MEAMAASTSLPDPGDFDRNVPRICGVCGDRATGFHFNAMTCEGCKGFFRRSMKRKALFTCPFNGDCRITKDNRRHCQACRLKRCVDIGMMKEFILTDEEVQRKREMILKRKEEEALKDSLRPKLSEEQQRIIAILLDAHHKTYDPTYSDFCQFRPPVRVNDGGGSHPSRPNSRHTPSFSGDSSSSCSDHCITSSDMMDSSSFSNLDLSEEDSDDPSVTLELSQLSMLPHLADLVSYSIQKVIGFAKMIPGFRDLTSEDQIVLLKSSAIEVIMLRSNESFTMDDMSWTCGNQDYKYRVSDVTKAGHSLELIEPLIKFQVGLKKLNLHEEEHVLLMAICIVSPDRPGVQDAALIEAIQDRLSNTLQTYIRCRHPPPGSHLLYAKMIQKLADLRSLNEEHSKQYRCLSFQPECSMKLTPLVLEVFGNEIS
Summary of the method: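 Cells carrying a VDR-driven beta-lactamase reporter are seeded at 2,000 per well and rested 4 h. Compounds in DMSO are added for 16 h at 37C, and FRET substrate fluorescence is measured after 2 h at room temperature.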

[6] = target: Vitamin D3 receptor (Homo sapiens) (UniProt P11473); assay: qHTS assay to identify small molecule antagonists of the vitamin D receptor (VDR) signaling pathway (AID 743223; active means well fitted inhibition curve with a large enough effect in the signal ratio in the repeat runs, not every such curve was filed as active; the % refers to the signal ratio); details: VDR-UAS-bla HEK293T, beta-lactamase FRET ratio, 16 h; series mostly up to 61 µM
Summary of the method: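 Reporter line VDR-bla; stimulus 1alpha,25-(OH)2 vitamin D3, 3 nM final; compound co-addition, 16 h 37C/5% CO2; LiveBLAzer B/G substrate 2 h RT; fluorescence intensity.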

[7] = qHTS assay to identify small molecule antagonists of the vitamin D receptor (VDR) signaling pathway - cell viability counter screen (AID 743225); details: VDR-bla HEK293T viability, CellTiter-Glo luminescence, 16 h; series mostly up to 61 µM; further: nearly all actives have a fitted effect of over 50% in size
Summary of the method: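 Parallel cytotoxicity test: VDR-UAS-bla HEK 293T, 3 nM (final) 1-alpha,25-dihydroxyvitamin D3 with test compound, 16 h, 37C. Endpoint is CellTiter-Glo luminescence in the same wells.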

[8] = qHTS assay to identify small molecule agonists of the NFkB signaling pathway (AID 1159509; active means well fitted curve in the direction sought with a large enough effect in the signal ratio in the repeat runs, not every such curve was filed as active; the % refers to the signal ratio); details: NFkB-bla ME-180 cells, beta-lactamase FRET ratio, 5 h; series mostly up to 61 µM
Summary of the method: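 Agonist activity was read as beta-lactamase-driven FRET change (460 and 530 nm emission, 405 nm excitation) following 1.5 hr substrate loading at room temperature. Beforehand, ME-180 NFkB-bla reporter cells were treated with compounds for 5 hr at 37 C.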

[9] = qHTS assay to identify small molecule agonists of the NFkB signaling pathway - cell viability counter screen (AID 1159515; calls by dose curve; further: nearly all actives have a fitted effect of over 55% in size); details: NFkB-bla ME-180 viability, CellTiter-Glo luminescence, 5 h; series mostly up to 61 µM
Summary of the method: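 Cells are seeded (2,000 NFkB-bla ME-180 per well), rested overnight, and dosed with DMSO-dissolved compounds for 5 hr at 37 C. Viability is then read by CellTiter-Glo luminescence after 30 min at room temperature.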

[10] = qHTS assay to identify small molecule agonists of the endoplasmic reticulum stress response signaling pathway (AID 1159516; active means well fitted activation curve with a large enough effect in the signal ratio in the repeat runs, not every such curve was filed as active; the % refers to the signal ratio); details: ESRE-bla HeLa, ER stress beta-lactamase reporter, 5 h; series mostly up to 61 µM
Summary of the method: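 Cells are seeded at 1,500 per well and incubated overnight. Compounds in DMSO are added for 5 hr at 37 C, then beta-lactamase FRET substrate for 2 hr at room temperature, and fluorescence at 460 and 530 nm is measured.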

[11] = qHTS assay to identify small molecule agonists of the endoplasmic reticulum stress response signaling pathway - cell viability counter screen (AID 1159517; calls by dose curve;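 further: HeLa cells carrying an ER stress response element beta-lactamase reporter; nearly all actives have a fitted effect of over 50% in size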); details: ESRE-bla HeLa viability, CellTiter-Glo luminescence, 5 h; series mostly up to 61 µM
Summary of the method: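 Cpd-treated ESRE-bla HeLa (5 hr, 37 C) → LiveBLAzer 2 hr RT → CellTiter-Glo 30 min RT → luminescence.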

[12] = qHTS assay to identify small molecule antagonists of the retinoid-related orphan receptor gamma (ROR-gamma) signaling pathway - cell viability counter screen (AID 1159520); details: Tet-on RORgamma CHO cells viability, ATP luminescence, 16 h; series mostly up to 92.4 µM; further: nearly all actives have a fitted effect of over 50% in size
Summary of the method: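 Tet-on ROR gamma CHO cells (1,000/well) were plated 4 hr, given compounds in DMSO for 2 hr at 37 C, then induced with 1 uM final doxycycline for 16 hr. Viability was read as ATP by CellTiter-Glo luminescence after 30 min.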

[13] = target: Nuclear receptor ROR-gamma (Homo sapiens) (UniProt P51449); assay: qHTS assay to identify small molecule antagonists of the retinoid-related orphan receptor gamma (ROR-gamma) signaling pathway (AID 1159521); details: Tet-on RORgamma CHO cells, RORE-luciferase, 16 h; series mostly up to 92.4 µM
Summary of the method: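 Decreased RORE-driven luciferase luminescence indicates antagonism. Tet-on RORγ CHO cells received compound, then 1 uM final doxycycline 2 h later; signal read after 16 h incubation.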

[14] = qHTS assay to identify small molecule agonists of the AP-1 signaling pathway - cell viability counter screen (AID 1159525; calls by dose curve; further: nearly all actives have a fitted effect of over 55% in size); details: ME-180 AP-1-bla cells viability, ATP luminescence, 5 h; series mostly up to 76.8 µM
Summary of the method: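 Each titration point was normalised to DMSO and tetra n-octyl ammonium bromide controls. The read was Cell Titer Glo luminescence after 30 min at RT, following 5 h compound exposure of ME-180 AP-1-bla cells at 37 °C.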

[15] = qHTS assay to identify small molecule agonists of the AP-1 signaling pathway (AID 1159526; calls by dose curve); details: ME-180 (cervical carcinoma) AP-1-bla reporter, beta-lactamase FRET ratio, 5 h; series mostly up to 76.8 µM
[16] = qHTS assay to identify small molecule agonists of the vitamin D receptor (VDR) signaling pathway - cell viability counter screen (AID 743224); details: VDR-bla HEK293T viability, CellTiter-Glo luminescence, 16 h; series mostly up to 62.6 µM; further: nearly all actives have a fitted effect of over 50% in size
Summary of the method: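 Cells: VDR-bla, 2,000/well, settled 4 h. Treatment: compounds in DMSO, 16 h, 37C/5% CO2. Readout: CellTiter-Glo luminescence after 30 min RT.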

[17] = target: Bile acid receptor (Homo sapiens) (UniProt Q96RI1); assay: qHTS assay to identify small molecule antagonists of the farnesoid-X-receptor (FXR) signaling pathway (AID 743217; active means well fitted inhibition curve with a large enough effect in the signal ratio in the repeat runs, not every such curve was filed as active; the % refers to the signal ratio); details: HEK293T FXR-UAS-bla, beta-lactamase ratio, CDCA-stimulated, 16 h; series mostly up to 62.6 µM
Chain of Bile acid receptor (Homo sapiens) (Q96RI1 whole entry, looked up): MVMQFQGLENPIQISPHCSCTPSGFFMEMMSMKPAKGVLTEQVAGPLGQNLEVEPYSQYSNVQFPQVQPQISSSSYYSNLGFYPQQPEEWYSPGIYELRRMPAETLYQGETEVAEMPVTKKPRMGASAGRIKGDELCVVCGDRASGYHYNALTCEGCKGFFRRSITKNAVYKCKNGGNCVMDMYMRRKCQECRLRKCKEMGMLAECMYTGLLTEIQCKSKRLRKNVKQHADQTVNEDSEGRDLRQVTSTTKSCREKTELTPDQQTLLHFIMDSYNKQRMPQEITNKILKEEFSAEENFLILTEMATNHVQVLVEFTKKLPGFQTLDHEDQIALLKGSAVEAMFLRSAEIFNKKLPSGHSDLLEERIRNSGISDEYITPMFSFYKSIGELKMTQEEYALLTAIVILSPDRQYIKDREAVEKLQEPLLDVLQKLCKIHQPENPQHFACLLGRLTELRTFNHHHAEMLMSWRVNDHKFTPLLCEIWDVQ
Summary of the method: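 Cells carrying a UAS-driven beta-lactamase reporter (GeneBLAzer FXR-UAS-bla HEK 293T) were plated and rested 5 h at 37 °C. Compounds in DMSO were added alongside chenodeoxycholic acid agonist at 50 uM final and left 16 h at 37 °C before FRET substrate readout.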

[18] = target: Bile acid receptor (Homo sapiens) (UniProt Q96RI1); assay: qHTS assay to identify small molecule agonists of the farnesoid-X-receptor (FXR) signaling pathway (AID 743220; active means well fitted activation curve with a large enough effect in the signal ratio in the repeat runs, not every such curve was filed as active; the % refers to the signal ratio); details: HEK293T FXR-UAS-bla, beta-lactamase FRET ratio, 16 h; series mostly up to 62.6 µM
Summary of the method: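 FXR-UAS-bla HEK 293T cells carrying a UAS-driven beta-lactamase reporter were plated for 5 h at 37C/5% CO2, then exposed to DMSO-dissolved Tox21 10K compounds for 16 h at 37C. A LiveBLAzer B/G FRET substrate was loaded for 2 h at room temperature before fluorescence reading.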

[19] = target: Peroxisome proliferator-activated receptor delta (Homo sapiens) (UniProt Q03181); assay: qHTS assay to identify small molecule agonists of the peroxisome proliferator-activated receptor delta (PPARd) signaling pathway (AID 743212; calls by dose curve); details: HEK293H PPARd-UAS-bla, beta-lactamase FRET ratio, 17 h; series mostly up to 62.6 µM
Chain of Peroxisome proliferator-activated receptor delta (Homo sapiens) (Q03181 whole entry, looked up): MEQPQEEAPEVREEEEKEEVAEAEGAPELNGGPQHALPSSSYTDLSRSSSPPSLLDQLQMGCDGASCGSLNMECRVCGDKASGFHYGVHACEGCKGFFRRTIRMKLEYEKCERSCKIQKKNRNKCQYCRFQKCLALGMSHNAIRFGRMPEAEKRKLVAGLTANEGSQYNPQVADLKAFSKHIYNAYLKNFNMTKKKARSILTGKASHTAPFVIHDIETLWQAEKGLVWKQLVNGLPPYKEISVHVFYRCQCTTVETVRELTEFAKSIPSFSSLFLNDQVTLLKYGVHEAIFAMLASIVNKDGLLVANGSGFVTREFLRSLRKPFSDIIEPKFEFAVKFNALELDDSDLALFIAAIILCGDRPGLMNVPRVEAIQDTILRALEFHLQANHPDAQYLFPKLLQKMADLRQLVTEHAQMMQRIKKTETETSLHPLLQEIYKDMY
Summary of the method: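 Cells expressing a UAS-driven beta-lactamase reporter (PPARd-bla HEK293H) were given test compounds after a 5 h settle and kept at 37 C. Reporter activity was then measured as FRET fluorescence using LiveBLAzer B/G substrate.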

[20] = target: Peroxisome proliferator-activated receptor delta (Homo sapiens) (UniProt Q03181); assay: qHTS assay to identify small molecule antagonists of the peroxisome proliferator-activated receptor delta (PPARd) signaling pathway (AID 743215; active means well fitted inhibition curve with a large enough effect in the signal ratio in the repeat runs, not every such curve was filed as active; the % refers to the signal ratio;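 further: cells stimulated with agonist L165041 at 300 nM final during compound exposure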); details: HEK293H PPARd-UAS-bla, beta-lactamase FRET ratio, antagonist, 17 h; series mostly up to 62 µM
Summary of the method: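 Cells: HEK293H with a UAS-driven beta-lactamase reporter responsive to PPARd. Compounds were co-added with L165041 (300 nM, final) and incubated 17 h at 37 C before a 2 h room-temperature FRET substrate step and fluorescence reading.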

Measured: outcome

C=C(C)C1CC=C(C)C(=O)C1 (stereo not drawn)
not listed: [16] | [17] | [18] | [19] | [20]
inactive: all other assays above

CCCCOCC(C)O (stereo not drawn)
not listed: [6] | [17] | [18] | [19] | [20]
inactive: all other assays above

CC1(C)Oc2ccc(C#N)cc2[C@@H](N2CCCC2=O)[C@@H]1O
not listed: [5] | [6] | [19] | [20]
inactive: all other assays above

CC(O)CC(C)O (stereo not drawn)
not listed: [1]
inactive: all other assays above

O=C(O)CSCC(=O)NC1CCSC1=O (stereo not drawn)
not listed: [1] | [6]
inactive: all other assays above

CN(C)CCN(C)CCO
not listed: [19] | [20]
inactive: all other assays above

CC(=O)O[C@H]1C[C@@H]2CC[C@@]1(C)C2(C)C
not listed: [3] | [4] | [6] | [16] | [19] | [20]
inactive: all other assays above

CCC(=O)Oc1ccc2c(c1)CC[C@@H]1[C@@H]2CC[C@@]2(C)[C@H]1C[C@@H](OC(=O)CC)[C@@H]2OC(=O)CC
not listed: [4] | [19] | [20]
inactive: all other assays above

OC1OCCOC1O (stereo not drawn)
not listed: [4] | [17] | [19] | [20]
inactive: all other assays above

O=C(O)CNC(=O)CNC(=O)CNC(=O)CSC(=O)c1ccccc1
not listed: [17] | [18] | [19] | [20]
inactive: all other assays above

CN(C)CC/C=C1/c2ccccc2COc2ccc(CC(=O)O)cc21
not listed: [2] | [5] | [6] | [17] | [18] | [19] | [20]
inactive: all other assays above

CCCC(CC)c1ccccc1 (stereo not drawn)
not listed: [17] | [18] | [19] | [20]
inactive: all other assays above

O=C(NCN1CCOCC1)c1cnccn1
not listed: [1] | [4] | [6] | [17] | [18]
inactive: all other assays above

CO[Si](CCCn1c(=O)n(CCC[Si](OC)(OC)OC)c(=O)n(CCC[Si](OC)(OC)OC)c1=O)(OC)OC
not listed: [1] | [17] | [18]
inactive: all other assays above

C=CCN1C[C@H](C(=O)N(CCCN(C)C)C(=O)NCC)C[C@@H]2c3cccc4[nH]cc(c34)C[C@H]21
not listed: [1] | [2] | [17] | [18]
inactive: all other assays above

Cc1ccc(C(=O)O)cc1[N+](=O)[O-]
not listed: [1] | [2] | [6] | [7] | [17] | [18] | [19] | [20]
inactive: all other assays above
